Data: article PMC13494018

What follows are binders tested against CD276, Q5ZPR3.
CD276, Q5ZPR3, sequence (Q5ZPR3 whole entry): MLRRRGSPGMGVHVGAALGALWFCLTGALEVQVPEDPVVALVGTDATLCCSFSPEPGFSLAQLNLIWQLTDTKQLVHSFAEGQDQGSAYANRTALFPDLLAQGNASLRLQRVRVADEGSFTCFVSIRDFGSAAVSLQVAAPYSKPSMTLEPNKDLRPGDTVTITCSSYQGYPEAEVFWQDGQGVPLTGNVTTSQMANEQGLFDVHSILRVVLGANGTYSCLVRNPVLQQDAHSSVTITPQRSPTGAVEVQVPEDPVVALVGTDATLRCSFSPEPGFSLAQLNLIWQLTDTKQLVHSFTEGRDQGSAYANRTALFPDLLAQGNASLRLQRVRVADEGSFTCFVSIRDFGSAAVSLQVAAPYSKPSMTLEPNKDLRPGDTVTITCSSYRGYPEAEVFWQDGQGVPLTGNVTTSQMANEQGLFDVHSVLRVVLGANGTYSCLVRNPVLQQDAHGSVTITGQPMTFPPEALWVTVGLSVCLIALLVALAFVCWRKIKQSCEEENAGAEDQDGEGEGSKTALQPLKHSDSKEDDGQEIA

Binder | binding in a display sort
design_618_d4ffd631-0ea2-432e-ba0f-bd3d6297b2a0_2173_dldesign_0_cycle1_af2pred (protein) SSAKEKAKKLAEEAKKIADKAIAQAKALAADKGAANAVLLDAIKELSELAKKAYALDPAYADKINAYAQELVKQMAAIAG | not found (inactive)
design_618_d4ffd631-0ea2-432e-ba0f-bd3d6297b2a0_1624_dldesign_0_cycle1_af2pred (protein) MKAEVEALREQVSKAVNAATKAGSAAALKDGLASSQKLSEVMEEVGELVKKGNEATKKGEYEEALKYYQKAIEIATDAKAYFEKVAAA | not found (inactive)
design_619_5728adc2-0aea-404f-92dd-a4575c53f550_74_dldesign_0_cycle1_af2pred (protein) DLDAVIATGMLALGKANAALAAARAGTATAAELEAAAAEAEAAAALAAALAAQSSTMAWLAAQLKKAAAELRAAAAKLKA | not found (inactive)
design_618_d4ffd631-0ea2-432e-ba0f-bd3d6297b2a0_2309_dldesign_0_cycle1_af2pred (protein) AGLEIANKALQLAAEATAALKAAAKGTAAEVEALAKKYLDEAKKLKEQATTPQAKAAANIAISAVTTAKKAALAAVA | not found (inactive)
design_619_5728adc2-0aea-404f-92dd-a4575c53f550_103_dldesign_0_cycle1_af2pred (protein) SEAERYAEAAKKLAQVAKDIAAAFPANPELKKEAEKAKKYAEKAEKLVKEGGSAEEVLKEYEKARAALARATKLAIAA | not found (inactive)
design_618_d4ffd631-0ea2-432e-ba0f-bd3d6297b2a0_2465_dldesign_0_cycle1_af2pred (protein) AAAAQAAAILAAAQQGINDTTALLEKYKDVATPETVALFNKALAYFSKAAALALRGTQPAEAAAALAKGQEEAKKGEELLKKEVE | not found (inactive)
design_618_d4ffd631-0ea2-432e-ba0f-bd3d6297b2a0_2266_dldesign_0_cycle1_af2pred (protein) SADVELGKEKGKELAEKIKEAAKKGLKAGDPEAAGKEMNKIVQEAIKFAATLSPEAASVLLSIVIETAKEESAKLKAA | not found (inactive)
design_619_5728adc2-0aea-404f-92dd-a4575c53f550_132_dldesign_0_cycle1_af2pred (protein) AEAAAALAAAMRAATDAAVAEAATGTGEGIAKALHVANLARAAAEANPETAAEHRAYAERALAAAKAAQAAAIAAA | not found (inactive)
design_618_d4ffd631-0ea2-432e-ba0f-bd3d6297b2a0_2235_dldesign_0_cycle1_af2pred (protein) EEDEKILESAKKMKEVAKDLAEYAKTSTAEVAKIAANSAEALARILKETAKESKKKEEIEKLAKEAEEYAKEAKETAKKK | not found (inactive)
design_619_5728adc2-0aea-404f-92dd-a4575c53f550_149_dldesign_0_cycle1_af2pred (protein) SPAQEAARAEADRAAEAIAAFAKQIAAAASPELAKEVLAAAEKAAAALAAAKELPAEEARAATDAVWAAANRAAAAAMRQVLAQTT | not found (inactive)
design_618_d4ffd631-0ea2-432e-ba0f-bd3d6297b2a0_2296_dldesign_0_cycle1_af2pred (protein) DKYATEAKKYAEEAEKLAKEAKKEAKKVGEAAKELAKQAEAAAKTAKIAAEGAEAATDPAARALALKVAEQAYKQAKKLLKEIKKL | not found (inactive)
design_618_d4ffd631-0ea2-432e-ba0f-bd3d6297b2a0_2021_dldesign_0_cycle1_af2pred (protein) AALAAQGRAIARTMRIAVLNAATAAEAAAIADTFGTTLLNLADLASPEEQRAIVEATRAEAEEVAAENPEAGAAVAATAERLRAHVEA | not found (inactive)
design_618_d4ffd631-0ea2-432e-ba0f-bd3d6297b2a0_1628_dldesign_0_cycle1_af2pred (protein) AAQAQADQITKAAAEAAIKSAKAMVDINLESARKLAEVAADLGKAAPATAAEIKAAAKAVIEEADKKEAEKA | not found (inactive)
design_619_5728adc2-0aea-404f-92dd-a4575c53f550_130_dldesign_0_cycle1_af2pred (protein) DELFARLEELARALVEEAAKRSPELADIILESYEEGKKIAEELGFGPVTAIAIAAALALRRDPEAGALLRQVFVEVARAAIEAQ | not found (inactive)
design_618_d4ffd631-0ea2-432e-ba0f-bd3d6297b2a0_2000_dldesign_0_cycle1_af2pred (protein) RAAAVEAALAYARAVAETDASLEAARAAFERAKALLPEAPEAAGTLAGAALVAGSNPALGERLFAAGAARAA | not found (inactive)
design_618_d4ffd631-0ea2-432e-ba0f-bd3d6297b2a0_1622_dldesign_0_cycle1_af2pred (protein) SKEEREKIYKEALKNLEKMGTLLLDLAAQGSAADVAAAKAAIEEAKKLIEEAKKANPEEAKKLAKEAHDILSKALAAVSKSVIA | not found (inactive)
design_618_d4ffd631-0ea2-432e-ba0f-bd3d6297b2a0_2461_dldesign_0_cycle1_af2pred (protein) STAFFQEATKLIEEAGEVANRVPEVAPLANKAITAASKAMLAAAQGNEAAAKAYFDEAKKLLEEAKKKAKELLE | not found (inactive)
design_618_d4ffd631-0ea2-432e-ba0f-bd3d6297b2a0_1745_dldesign_0_cycle1_af2pred (protein) SAARLAEQRARAAELRERAEEALKRAEQVEKKNPAAGAAVRALVRQALRQVELGLADPENAERYLDSARRNLEVAQGIIDATL | not found (inactive)
design_618_d4ffd631-0ea2-432e-ba0f-bd3d6297b2a0_2243_dldesign_0_cycle1_af2pred (protein) AAAAATALAKATAEALVRSAERGNAETARKLAEVAKGLAEGEAAAGDEEAAKAAAEAAKKIEAIAKEKAA | not found (inactive)
